Data taken from the supplement of paper PMC12350171.
Where a name gives a salt, the structure may show the parent alone. Values without a mark were called inactive.

Tests used:
Conditions in all cases: 20 µM
[1] = system: Salmonella enterica typhimurium; assay: growth AUC normalised to DMSO control (fraction of control); higher = less growth inhibition, active = hit call of the paper
How it was run: (§1)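 Three biological replicates were carried out, with OD578 read hourly for 24 h. Before inoculation at a starting OD578 of 0.01, pathogens were passaged anaerobically twice; plates were pre-reduced mGAM containing 20 μM compound and 1% DMSO, sealed with breathable membranes, and the Haemophilus parainfluenzae medium carried added hemin and NAD. Area under each growth curve was calculated by the trapezoidal rule up to the exponential-to-stationary transition and normalised to DMSO controls on the same plate.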

[2] = system: Shigella flexneri; assay: as above
How it was run: as §1

[3] = system: Vibrio cholerae; assay: as above
How it was run: as §1

[4] = system: Yersinia pseudotuberculosis; assay: as above
How it was run: as §1

[5] = system: P. vulgatus RND KO; assay: growth AUC normalised to DMSO control (median) (fraction of control); higher = less growth inhibition, active = hit call of the paper
How it was run: (§2)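 Area under the growth curve, calculated by the trapezoidal rule up to entry into stationary phase, was normalised to vehicle wells on the same plate. Strains had been passaged twice overnight without oxygen and then grown in mGAM in 96-well plates from OD578 0.01, each with an approved-drug library compound at 20 μM in 1% DMSO. OD578 was read hourly over 24 h in an anaerobic incubator, and the median of three biological replicates is given.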

[6] = system: P. vulgatus WT; assay: as above
How it was run: as §2

[7] = system: S. enterica typhimurium WT; assay: as above
How it was run: as §2

[8] = system: S. enterica typhimurium tolC KO; assay: as above
How it was run: as §2
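Throughout, for growth AUC normalised to DMSO control (median): active when median AUC fell below 0.1.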

| Compound | growth AUC normalised to DMSO control [1] | growth AUC normalised to DMSO control [2] | growth AUC normalised to DMSO control [3] | growth AUC normalised to DMSO control [4] | growth AUC normalised to DMSO control [5] | growth AUC normalised to DMSO control [6] | growth AUC normalised to DMSO control [7] | growth AUC normalised to DMSO control [8] |
| --- | --- | --- | --- | --- | --- | --- | --- | --- |
| CCC(=O)[C@@]1(C)[C@H](C)C[C@H]2[C@@H]3CCC4=CC(=O)C=C[C@]4(C)[C@H]3[C@@H](O)C[C@@]21C [Rimexolone] | 1.01 | 1.01 | 1.01 | 0.997 | 1.03 | 1.07 | 1 | 0.999 |
| CCCCOc1ccc(CC(=O)NO)cc1 [Bufexamac] | 0.996 | 0.974 | 1.01 | 0.956 | 1.01 | 0.991 | 0.997 | 0.967 |
| CC(C[N+](C)(C)C)OC(N)=O (stereo not drawn) [Bethanechol chloride] | 1 | 1.01 | 1.02 | 0.986 | 0.982 | 0.997 | 1 | 0.993 |
| CCCCC(=O)O[C@H]1CC[C@H]2[C@@H]3CCc4cc(O)ccc4[C@H]3CC[C@]12C [Estradiol Valerate] | 1.05 | 1.05 | 1.08 | 1.01 | 1 | 1.07 | 0.998 | 1 |
| C=CC1=C(C(=O)O)N2C(=O)[C@@H](NC(=O)/C(=N\O)c3csc(N)n3)[C@H]2SC1 [Cefdinir] | 0.00595 (active) | 0.00663 (active) | 0.0728 (active) | 0.023 (active) | 0.0139 (active) | 0.0141 (active) | 0.0086 (active) | 0.00501 (active) |
| CC[N+](CC)(CC(=O)Nc1c(C)cccc1C)Cc1ccccc1 [Denatonium benzoate] | 1.01 | 1.02 | 1.03 | 0.982 | 1.05 | 1.09 | 0.999 | 1.01 |
| CN(C)CC/C=C1/c2ccccc2COc2ccc(CC(=O)O)cc21 [Olopatadine hydrochloride] | 1.02 | 0.963 | 1.03 | 1.02 | 0.99 | 0.984 | 0.992 | 0.992 |
| COc1cccc(N(C)C(=S)Oc2ccc3c(c2)CCCC3)n1 [Liranaftate] | 1.02 | 1.03 | 1.01 | 1.01 | 1.03 | 1.07 | 0.996 | 0.909 |
| CCCC(=O)Nc1ccc(OCC(O)CNC(C)C)c(C(C)=O)c1 (stereo not drawn) [Acebutolol hydrochloride] | 1 | 0.995 | 1.01 | 1.01 | 1.01 | 1.01 | 1 | 1.01 |
| CN1CCN(c2c(F)cc3c(=O)c(C(=O)O)cn4c3c2SCC4)CC1 [Rufloxacin] | 0.006 (active) | 0.0254 (active) | 0.0252 (active) | 0.0274 (active) | 0.63 | 0.47 | 0.0284 (active) | 0.00853 (active) |
| CCCc1nc2c(C)cc(-c3nc4ccccc4n3C)cc2n1Cc1ccc(-c2ccccc2C(=O)O)cc1 [Telmisartan] | 1 | 1.02 | 1.02 | 1.01 | 0.852 | 0.897 | 0.996 | 0.995 |
| CC(=O)O[C@@]12CO[C@@H]1C[C@H](O)[C@@]1(C)C(=O)[C@H](O)C3=C(C)[C@@H](OC(=O)[C@H](O)[C@@H](NC(=O)OC(C)(C)C)c4ccccc4)C[C@@](O)([C@@H](OC(=O)c4ccccc4)[C@H]21)C3(C)C [Docetaxel] | 0.995 | 0.982 | 1.07 | 1.04 | 0.904 | 0.92 | 1 | 1 |
| Cc1cc(C(C)(C)C)cc(C)c1CC1=NCCN1 [Xylometazoline hydrochloride] | 1.03 | 0.999 | 0.999 | 0.989 | 1.02 | 1.02 | 0.995 | 0.989 |
| CC(=O)c1ccc(S(=O)(=O)NC(=O)NC2CCCCC2)cc1 [Acetohexamide] | 1 | 0.998 | 0.984 | 0.989 | 0.949 | 1 | 0.996 | 0.994 |
| Oc1c(Cl)cc(Cl)c(Cl)c1Cc1c(O)c(Cl)cc(Cl)c1Cl [Hexachlorophene] | 0.941 | 1.04 | 0.0587 (active) | 0.411 (active) | 0.00764 (active) | 0.00869 (active) | 0.972 | 0.00738 (active) |
| CC(C)NCC(O)COc1cccc2[nH]ccc12 (stereo not drawn) [Pindolol] | 1.01 | 1.04 | 1.03 | 0.978 | 1.05 | 1.08 | 1 | 1.01 |

| Compound | growth AUC normalised to DMSO control [1] | growth AUC normalised to DMSO control [2] | growth AUC normalised to DMSO control [3] | growth AUC normalised to DMSO control [4] | growth AUC normalised to DMSO control [5] | growth AUC normalised to DMSO control [6] | growth AUC normalised to DMSO control [7] | growth AUC normalised to DMSO control [8] |
| --- | --- | --- | --- | --- | --- | --- | --- | --- |
| NNC(=O)c1ccncc1 [Isoniazid] | 1.02 | 1.04 | 1.05 | 0.942 | 1.04 | 1.07 | 1.01 | 0.989 |
| NCCNCCNCCNCCN [Tetraethylenepentamine pentahydrochloride] | 0.99 | 0.972 | 0.979 | 0.998 | 0.998 | 0.995 | 1.01 | 1 |
| c1cnc(N2CCN(Cc3ccc4c(c3)OCO4)CC2)nc1 [Piribedil] | 1 | 1.03 | 0.999 | 1.01 | 1.07 | 1.09 | 0.984 | 1 |
| CC1COc2c(N3CCN(C)CC3)c(F)cc3c(=O)c(C(=O)O)cn1c23 (stereo not drawn) [Ofloxacin] | 0.00746 (active) | 0.0235 (active) | 0.031 (active) | 0.0386 (active) | 0.0133 (active) | 0.0136 (active) | 0.0106 (active) | 0.00311 (active) |
| CS(=O)(=O)OCCCCOS(C)(=O)=O [Busulfan] | 1.01 | 1.04 | 1.07 | 1.03 | 1.02 | 0.994 | 1.01 | 1.01 |
| Cc1ccc(NC(=O)c2ccc(CN3CCN(C)CC3)cc2)cc1Nc1nccc(-c2cccnc2)n1 [Imatinib] | 1.03 | 1.06 | 1.12 | 0.991 | 1.12 | 1.09 | 1.03 | 0.259 |
| CC(C)NC(=N)NC(=N)Nc1ccc(Cl)cc1 [Proguanil hydrochloride] | 0.959 | 0.962 | 0.985 | 0.992 | 1 | 1.01 | 0.988 | 0.984 |
| CO[C@@]1(NC(=O)C2SC(=C(C(N)=O)C(=O)O)S2)C(=O)N2C(C(=O)O)=C(CSc3nnnn3C)CS[C@@H]21 (stereo partly drawn) [Cefotetan] | 0.00234 (active) | 0.0192 (active) | 0.186 (active) | 0.0842 (active) | 0.0118 (active) | 0.0068 (active) | 0.00563 (active) | 0.00413 (active) |
| CN1CCCN=C1/C=C/c1cccc(O)c1 [Oxantel pamoate] | 1.01 | 1.02 | 1.05 | 1.02 | 1.01 | 0.992 | 1.01 | 1.01 |
| CCN(Cc1ccncc1)C(=O)C(CO)c1ccccc1 (stereo not drawn) [Tropicamide] | 1.01 | 0.987 | 0.995 | 1 | 0.996 | 0.995 | 1.01 | 1 |
| O=C(O)COCCN1CCN(C(c2ccccc2)c2ccc(Cl)cc2)CC1 (stereo not drawn) [Cetirizine dihydrochloride] | 1 | 0.994 | 0.988 | 0.981 | 1 | 1.01 | 1.01 | 0.994 |
| CC(C(=O)O)c1ccc(C(=O)c2cccs2)cc1 (stereo not drawn) [Suprofen] | 0.987 | 1.04 | 1.05 | 1.02 | 1.01 | 1.03 | 0.996 | 0.995 |
| CC(N/C(=N\C#N)Nc1ccncc1)C(C)(C)C (stereo not drawn) [Pinacidil monohydrate] | 0.991 | 1 | 0.998 | 0.982 | 1.07 | 1.06 | 1.01 | 0.976 |
| c1ccc(-c2ccc(C(c3ccccc3)n3ccnc3)cc2)cc1 (stereo not drawn) [Bifonazole] | 1.01 | 1.04 | 1 | 1.02 | 0.983 | 1 | 0.999 | 0.92 |
| Nc1nc(N)c2nc(-c3ccccc3)c(N)nc2n1 [Triamterene] | 0.942 | 1.06 | 0.99 | 0.95 | 0.973 | 0.971 | 0.954 | 0.939 |
